This note sets out measurements from paper PMC5540273 (PLoS ONE, 2017).

Among the test systems are MARK3; MARK4; MAST1; MELK.
What all share (details): concentration: 1 μM, replicates: in singlicate; n = 1
The test system of another experiment is T1, MEK1.
T1 construct: gene MAP2K1

The subject of another experiment is T2, MEK2.
T2 construct: gene MAP2K2

The next experiment concerns T3, MEK3.
T3 construct: gene MAP2K3

A further experiment deals with T4, MEK4.
T4 construct: gene MAP2K4

For a further experiment, the system named is T5, MEK5.
T5 construct: gene MAP2K5

The test system of the next experiment is T6, MEK6.
T6 construct: gene MAP2K6
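Further: KINOMEscan kinase panel screen.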

Take `CCC(CC)(CC)n1cnc2c(N)ncnc21` [SKF-97620]: the “%Inh” value amounted to 34% in the experiment with MARK3; 37% with MARK4; 32% with MAST1; 10% in the experiment on MEK1; 21% in the experiment with MEK2; 36% in the experiment with MEK3. Besides, the “%Inh” value in the experiment on MEK4 came to 43%; in the experiment on MEK5, 45%; in the experiment on MEK6, 14%; in the experiment with MELK, 0%.

For `C[C@H]1CC[C@@H](C(=O)Nc2ccccc2)CN1c1cc(-c2ccc3c(N)n[nH]c3c2)nc(N)n1` [GSK2283293], the “%Inh” value with MARK3, with MARK4, with MAST1, in the experiment on MEK1, with MEK2 and with MEK3 was 0% throughout. Besides, the “%Inh” value with MEK4 is 3%; with MEK5, 11%; with MEK6, 0%; in the experiment on MELK, 0%.

`O=C(Nc1ccccc1F)NC1CCN(c2ccnc(Nc3ccc(F)cc3)n2)C1` (centres unmarked) [GSK1379722]: the “%Inh” value amounted to 0% in the experiment with MARK3; 0% in the experiment on MARK4; 14% with MAST1; 0% in the experiment on MEK1; 0% in the experiment on MEK2; 0% with MEK3. In addition, the “%Inh” value came out at 25% in the experiment on MEK4, 12% in the experiment on MEK5, 0% in the experiment on MEK6 and 0% in the experiment with MELK.

As to `O=c1cc(N2CCOCC2)nc2n(Cc3cccc(Cl)c3)ccn12` [GSK2296823], the “%Inh” value worked out at 0% with MARK3; 5% in the experiment on MARK4; 0% in the experiment with MAST1; 8% with MEK1; 0% in the experiment with MEK2; 0% with MEK3. For the same molecule, the “%Inh” value was 4% in the experiment with MEK4, 13% in the experiment on MEK5, 0% with MEK6 and 0% in the experiment with MELK.

On to `Nc1n[nH]c2nnc(-c3ccccc3)cc12` [SB-517389], for which the “%Inh” value in the experiment with MARK3, with MARK4, with MAST1, in the experiment on MEK1, in the experiment on MEK2 and in the experiment with MEK3 was 0% each time. In addition, the “%Inh” value in the experiment with MEK4 came out at 24%; with MEK5, 38%; in the experiment with MEK6, 0%; in the experiment on MELK it was 0%.

As to `Cc1cccc(-c2nc(Nc3ccc4[nH]nnc4c3)c3ccccc3n2)n1` [GW867587], the “%Inh” value in the experiment with MARK3 was found to be 18%; with MARK4, 3%; with MAST1, 17%; with MEK1, 7%; in the experiment on MEK2, 16%; in the experiment with MEK3 it was 5%. In addition, the “%Inh” value in the experiment on MEK4 was 0%; in the experiment on MEK5, 19%; with MEK6, 0%; with MELK, 0%.

As to `CSc1ccc(NC2=C(c3ccccc3Cl)C(=O)NC2=O)cc1` [SB-342411], the “%Inh” value with MARK3 is recorded as 0%; with MARK4, 13%; in the experiment on MAST1, 0%; in the experiment with MEK1 it was 14%; in the experiment with MEK2 it was 3%; in the experiment with MEK3, 0%. Besides, the “%Inh” value turned out to be 0% with MEK4, 5% in the experiment with MEK5, 76% with MEK6 and 4% in the experiment with MELK.

As for `O=C(CCO)NCCn1ccc2ncnc(Nc3ccc(Oc4cccc(C(F)(F)F)c4)c(Cl)c3)c21`, the “%Inh” value in the experiment with MARK3 is reported as 0%; in the experiment with MARK4, 0%; in the experiment with MAST1, 0%; in the experiment with MEK1 it was 0%; in the experiment with MEK2 it was 34%; with MEK3, 0%. Further, the “%Inh” value in the experiment with MEK4 was 0%; in the experiment with MEK5, 99.4%; with MEK6 it was 0%; in the experiment on MELK it was 0%.

Consider `Fc1cccc(COc2ccc(Nc3ncnc4cc[nH]c34)cc2Cl)c1`, for which the “%Inh” value with MARK3 was determined as 9%; in the experiment with MARK4, 0%; with MAST1, 65%; in the experiment with MEK1, 12%; in the experiment with MEK2, 21%; in the experiment on MEK3, 18%. Further, the “%Inh” value with MEK4 is recorded as 20%; in the experiment on MEK5, 47%; in the experiment with MEK6, 0%; in the experiment with MELK, 6%.

Regarding `COc1ccc(Nc2nccc(N3CCC(NC(=O)c4cccc(NC(C)=O)c4)C3)n2)cc1` (centres unmarked) [GSK1379732], the “%Inh” value with MARK3 was found to be 3%; in the experiment with MARK4, 0%; with MAST1, 42%; in the experiment with MEK1, 0%; in the experiment with MEK2, 0%; in the experiment with MEK3, 0%. The “%Inh” value in the experiment on MEK4 was 18%; in the experiment on MEK5, 19%; in the experiment with MEK6, 0%; with MELK, 0%.

With `N#Cc1ccc(Oc2ccc(Nc3ncnc4cc[nH]c34)cc2Cl)cc1`, the “%Inh” value in the experiment with MARK3 turned out to be 0%; in the experiment with MARK4, 0%; with MAST1, 38%; with MEK1, 22%; in the experiment on MEK2, 39%; in the experiment with MEK3 it was 37%. In addition, the “%Inh” value worked out at 0% in the experiment on MEK4, 44% in the experiment with MEK5, 19% in the experiment on MEK6 and 25% in the experiment on MELK.

Turning to `O=C(Nc1n[nH]c2nc(-c3ccco3)c(Br)cc12)c1ccc(CN2CCCC2)cc1.O=C(O)[C@H](O)[C@@H](O)C(=O)O` [SB-742352], the “%Inh” value with MARK3 is 0%; with MARK4, 2%; with MAST1, 6%; in the experiment on MEK1, 0%; in the experiment on MEK2, 0%; with MEK3, 0%. The “%Inh” value in the experiment with MEK4 was determined as 0%; in the experiment on MEK5, 83%; in the experiment with MEK6, 0%; in the experiment on MELK, 3%.

For `FC(F)(F)c1ccc(-c2nn3ncccc3c2-c2ccnc(Nc3cccc(C(F)(F)F)c3)n2)cc1` [GW828205], the “%Inh” value in the experiment on MARK3 was 13%; with MARK4 it was 0%; in the experiment with MAST1, 12%; in the experiment on MEK1 it was 4%; in the experiment on MEK2, 28%; in the experiment on MEK3 it was 0%. For the same molecule, the “%Inh” value was found to be 0% in the experiment with MEK4, 4% in the experiment with MEK5, 0% in the experiment with MEK6 and 0% in the experiment on MELK.

Consider `CC(C)N1CCC(n2cnc(-c3ccc(F)cc3)c2-c2ccnc(N)n2)CC1` [SB-223132], for which the “%Inh” value with MARK3 is 14%; with MARK4, 15%; in the experiment on MAST1 it was 0%; in the experiment with MEK1 it was 0%; in the experiment on MEK2, 22%; in the experiment on MEK3, 0%. Besides, the “%Inh” value was found to be 0% in the experiment on MEK4, 31% in the experiment on MEK5, 3% in the experiment with MEK6 and 8% in the experiment with MELK.

As to `Cn1ccc2ncnc(Nc3ccc(Oc4cccc(Cl)c4)c(Cl)c3)c21`, the “%Inh” value in the experiment with MARK3 is recorded as 0%; in the experiment with MARK4, 9%; in the experiment on MAST1, 0%; with MEK1, 29%; with MEK2, 31%; in the experiment with MEK3 it was 1%. The “%Inh” value in the experiment on MEK4 turned out to be 17%; with MEK5, 99.6%; in the experiment on MEK6 it was 27%; in the experiment on MELK, 0%.

Regarding `c1ccc(-c2ccc3c(-c4ccnc(Nc5ccc6c(c5)OCCO6)n4)cnn3n2)cc1` [GW818941], the “%Inh” value in the experiment with MARK3 was determined as 0%; with MARK4, 9%; in the experiment with MAST1, 8%; in the experiment with MEK1, 17%; in the experiment with MEK2, 3%; in the experiment with MEK3, 0%. Moreover, the “%Inh” value in the experiment with MEK4 turned out to be 9%; with MEK5, 5%; in the experiment with MEK6, 0%; in the experiment with MELK, 0%.

Take `Clc1cccc(-c2nc(Nc3ccncc3)c3ccccc3n2)c1` [GW873004]: the “%Inh” value with MARK3 is recorded as 32%; in the experiment on MARK4 it was 23%; in the experiment on MAST1 it was 53%; in the experiment with MEK1, 10%; in the experiment with MEK2, 21%; with MEK3 it was 0%. The “%Inh” value in the experiment on MEK4 is 0%; with MEK5, 14%; in the experiment with MEK6, 0%; in the experiment on MELK it was 31%.

In the case of `CNc1nccc(-c2c(-c3ccc(F)cc3)ncn2CCCN2CCOCC2)n1` [SB-222516], the “%Inh” value in the experiment with MARK3 is reported as 0%; in the experiment on MARK4, 35%; in the experiment with MAST1 it was 20%; in the experiment with MEK1 it was 0%; with MEK2, 12%; in the experiment with MEK3, 15%. In addition, the “%Inh” value in the experiment with MEK4 is given as 23%; in the experiment on MEK5, 46%; in the experiment on MEK6, 0%; with MELK, 24%.

On to `CC(=O)Nc1n[nH]c2ncc(-c3ccccc3)cc12` [SB-548492], for which the “%Inh” value with MARK3 stood at 0%; with MARK4, 8%; with MAST1, 42%; with MEK1, 23%; with MEK2, 35%; with MEK3, 19%. In addition, the “%Inh” value with MEK4 turned out to be 21%; in the experiment on MEK5 it was 87%; in the experiment with MEK6, 0%; in the experiment with MELK, 21%.

For the molecule `CC(C)(C)OC(=O)NC1CCCN(c2cc(-c3ccc4c(N)n[nH]c4c3)nc(N)n2)C1` (centres unmarked) [GSK2286096], the “%Inh” value with MARK3 was 0%; in the experiment on MARK4, 0%; in the experiment with MAST1, 0%; in the experiment on MEK1, 100%; in the experiment with MEK2 it was 0%; with MEK3 it was 0%. Further, the “%Inh” value in the experiment on MEK4 turned out to be 7%; with MEK5, 30%; in the experiment with MEK6, 0%; in the experiment on MELK it was 0%.
